Laboratory results: PubChem BioAssay (EPA / NIEHS)
Calls of active or inactive are those of the source. Rule for the calls: active = hit-call score of the fitted dose curve at least 0.9, where 1 is the maximum; inactive = score below 0.9.

These compounds were tested against Signal transducer and activator of transcription 3 (Homo sapiens) (UniProt P40763) (assay: ATG_STAT3_CIS: Attagene CIS-FACTORIAL HepG2 Assay for human Signal Transducer and Activator of Transcription 3 (STAT3) (AID 2282963)). Settings: HepG2, Attagene cis-factorial STAT3 reporter transcription; actives raise or lower the signal.
Procedure: ATG_CIS is a cell-based, multiplexed-readout assay that uses HepG2, a human liver cell line, with measurements taken at 24 hours after chemical dosing in a 24-well plate.ATG_STAT3_CIS is one of 52 assay component(s) measured or calculated from the ATG_CIS assay. It is designed to make measurements of mRNA induction, a form of inducible reporter, as detected with fluorescence intensity signals by Reverse transcription polymerase chain reaction (RT-PCR) and Capillary electrophoresis technology.Data from the assay component ATG_STAT3_CIS was analyzed into 1 assay endpoint. This assay endpoint, ATG_STAT3_CIS, was analyzed with bidirectional fitting relative to DMSO as the negative control and baseline of activity. Using a type of inducible reporter, measures of mRNA for gain or loss-of-signal activity can be used to understand the reporter gene at the transcription factor-level as they relate to the gene STAT3. Furthermore, this assay endpoint can be referred to as a primary readout, because this assay has produced multiple assay endpoints where this one serves a reporter gene function. To generalize the intended target to other relatable targets, this assay endpoint is annotated to the dna binding intended target family, where the subfamily is stat protein.
Human liver HepG2 cells are transiently transfected with multiple reporter transcription units (MRTUs) in 6-well plates using FuGene 6 reagent (Roche; 3 ml FuGene/1 mg DNA). The MRTU constructs are regulated by a cis-regulating element (promoter). […] A major difference between the CIS and TRANS system is that in CIS activities of endogenous TFs are measured, whereas the TRANS assay evaluates changes in activities of exogenous, chimeric NR-Gal4 proteins. […] At the end of 24 hour incubation, total RNA was isolated using TriZol reagent (Invitrogen). The isolated RNA is then reverse-transcribed using oligo(dT) primer and Mo-MLV reverse transcriptase (Invitrogen) with DNAse I (Ambion) treatment for 30 min. The one-tenth of the produced cDNA was amplified by PCR using Taq DNA polymerase (Invitrogen) and two reporter sequence-specific primers. The PCR products were fluorescently labeled by primer extension with 6-arboxyfluorescein (6-FAM) 5'-labeled reporter sequence-specific primer (2 min at 95 C, 20 s at 68 C and 10 min at 72 C) and these products were digested with 5U of HpaI (New England Biolabs) for 2h at 37 C. The fragments were purified using Qiaquick PCR columns (Qiagen), analyzed on an ABI 3130xL genetic analyzer (Applied Biosystems) with peak positions identified by using a set of X-rhodamine (ROX)-labeled MapMarker1000 molecular weight standards (BioVentures). The raw capillary electrophoresis data was processed using Attagraph software (Attagene).

Sequence of Signal transducer and activator of transcription 3 (Homo sapiens) (P40763 whole entry, looked up): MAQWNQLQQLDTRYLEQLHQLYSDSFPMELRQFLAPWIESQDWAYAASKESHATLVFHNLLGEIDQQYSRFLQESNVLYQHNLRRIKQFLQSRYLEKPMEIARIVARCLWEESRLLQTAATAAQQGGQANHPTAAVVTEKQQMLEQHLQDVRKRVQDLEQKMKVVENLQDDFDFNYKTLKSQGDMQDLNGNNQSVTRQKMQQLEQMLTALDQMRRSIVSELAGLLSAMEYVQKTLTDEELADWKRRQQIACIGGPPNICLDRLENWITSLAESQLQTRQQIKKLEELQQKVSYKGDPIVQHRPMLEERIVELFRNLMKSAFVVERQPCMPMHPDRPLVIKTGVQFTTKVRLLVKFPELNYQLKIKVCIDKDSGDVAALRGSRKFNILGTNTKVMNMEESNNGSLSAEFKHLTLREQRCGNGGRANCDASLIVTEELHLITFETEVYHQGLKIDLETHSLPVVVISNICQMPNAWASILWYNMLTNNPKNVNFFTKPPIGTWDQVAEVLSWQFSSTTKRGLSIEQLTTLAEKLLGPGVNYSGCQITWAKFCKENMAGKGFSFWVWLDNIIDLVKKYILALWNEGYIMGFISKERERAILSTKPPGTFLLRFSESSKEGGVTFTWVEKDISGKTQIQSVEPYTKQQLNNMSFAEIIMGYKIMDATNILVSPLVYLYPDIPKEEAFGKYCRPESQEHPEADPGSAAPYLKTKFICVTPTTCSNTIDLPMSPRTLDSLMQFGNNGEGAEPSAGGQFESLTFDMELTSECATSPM

SMILES | outcome | AC50
O=C(O)CCCC(=O)O | inactive | 
CC(C)(c1ccccc1)c1ccc(Nc2ccc(C(C)(C)c3ccccc3)cc2)cc1 | inactive | 
CCCC/C=C/C=C\C=O | inactive | 
O=C(Cl)c1ccc(C(=O)Cl)cc1 | inactive | 
Cc1ccc(C)c(OCCCC(C)(C)C(=O)O)c1 | inactive | 
CC1(C)CCC[C@]2(C)[C@H]3CC(=O)O[C@]3(C)CC[C@@H]12 | inactive | 
CCCSSCCC | inactive | 
O=S(=O)(O)c1ccc(Nc2nc(Nc3ccc(C=Cc4ccc(Nc5nc(Nc6ccc(S(=O)(=O)O)cc6)nc(N(CCO)CCO)n5)cc4S(=O)(=O)O)c(S(=O)(=O)O)c3)nc(N(CCO)CCO)n2)cc1 | inactive | 
O=C1c2ccccc2C(=O)c2cc(S(=O)(=O)O)ccc21 | inactive | 
Cc1cc(=O)[nH]c(=O)[nH]1 | inactive | 
O=C(C=Cc1ccccc1)OCCc1ccccc1 | inactive | 
C=C(C)C(=O)OCCCCCCCCCCCC | inactive | 
CC(CCC(=O)O)(c1ccc(O)cc1)c1ccc(O)cc1 | inactive | 
CC(C)CCOCc1ccccc1 | inactive | 
CC(=O)OCc1ccccc1 | inactive | 
O=C(O)C(F)(F)C(F)(F)C(F)(F)C(F)(F)C(=O)O | inactive | 
C=CCCCCCCCCC=O | inactive | 
COC(OC)(C(=O)c1ccccc1)c1ccccc1 | inactive | 
COC(=O)c1ccc(C(=O)OC)c(C(=O)OC)c1 | inactive | 
Nc1ccnc(=O)[nH]1 | inactive | 

SMILES | outcome | AC50
O=C(O)c1cc(O)c2ccccc2c1O | inactive | 
CC1=CP(=O)(c2ccccc2)CC1 (stereo not given) | inactive | 
O=c1c(O)c(-c2ccc(O)cc2O)oc2cc(O)cc(O)c12 | inactive | 
CC1CC(=O)CC(C)(C)C1 (stereo not given) | inactive | 
O=C(O)CC(C(=O)O)S(=O)(=O)O (stereo not given) | inactive | 
Oc1c(Cl)cc(Cl)c(Cl)c1Cl | inactive | 
CCCCCCCC(=O)OCC | inactive | 
C=C(C)C(=O)OCC(O)COc1ccc(C(C)(C)c2ccc(OCC(O)COC(=O)C(=C)C)cc2)cc1 (stereo not given) | inactive | 
CC1=C(O)C(=O)C(C)O1 (stereo not given) | inactive | 
CC1(C)[C@@H]2CC[C@@]1(C)C(=O)C2 | inactive | 
Oc1ccc(-c2ccccc2)c(Cl)c1 |  | 54.5 µM (active)
O=C(O[C@@H]1Cc2c(O)cc(O)cc2O[C@@H]1c1cc(O)c(O)c(O)c1)c1cc(O)c(O)c(O)c1 | inactive | 
CC(C)CCCCCOC(=O)CS | inactive | 
CC(C)c1cccc(C(C)C)c1N | inactive | 
Nc1nc(N)nc(-c2ccccc2)n1 | inactive | 
CCOB(OCC)OCC | inactive | 
CCCCCCCOC(=O)c1ccc(O)cc1 | inactive | 
CN1CCN(C)CC1 | inactive | 
CC(C)(CO)COC(=O)C(C)(C)CO | inactive | 
CC(=O)OCC=C(C)C | inactive | 
